Data on 12 compounds can be found in PubChem BioAssay (NCATS).

Records with an inconclusive call do not appear. A number with no mark means an inactive call. Active and inactive are the calls of the source. The call rests on the fitted dose curve; in most records, active means well fitted curve in either direction with a large enough effect (not every such curve was filed as active); inconclusive means small, poorly fitted or top-dose-only effect, or another doubt; inactive means flat fitted curve, though single readings scatter.
On the % scale 0 is the no-effect control and ±100 the full control effect; potency means the concentration at half of the fitted maximal effect.

The assay concerns the target Mitogen-activated protein kinase 10 (Mus musculus) (UniProt Q61831). As to the kind of experiment: JNK3 AlphaScreen Assay (AID 530).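 Further: kinase came from lysate of stimulated human HepG2 cells.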 The note with it: JNK3 lysate, c-Jun phosphorylation; series mostly up to 57.1 µM; activity change, negative = inhibition: at the top concentration. From the text:
NIH Chemical Genomics Center [NCGC]
NIH Molecular Libraries Screening Centers Network [MLSCN]
The c-jun N-terminal kinase (JNK) family are serine/threonine protein kinases that phosphorylate c-jun, a component of the transcription factor […] (AP-1). JNK kinases are members of the mitogen-activated protein kinase family including the extracellular regulated kinases and p38 kinases. Three JNK genes (JNK 1, 2, and 3) have been identified in humans so far. JNK1 and JNK2 have a broad distribution and JNK3 is primarily found in neuronal tissues and cardiac myocytes.
JNK3 has been under consideration as a target for the treatment of neurodegenerative disorders. […] JNK pathway is also involved in pathological process in a mouse model of Parkinson's disease (Xia et al., 2001).
Given these potential tissue distributions and links to neuroprotection, JNK3 inhibitors should provide useful investigational tools to study the role of this kinase in several diseases including, arthritis, stroke, myocardial infarction, ischemic injury and Parkinson's disease.
A homogeneous AlphaScreen is developed to measure the activity of JNK3. AlphaScreen is a two bead-based proximity-dependent chemical energy transfer luminescent assay platform. The phosphorylation of a biotinylated c-jun substrate by JNK3 can be detected with an antibody raised against phosphorylated c-jun. This process brings streptavidin donor beads and Protein-A acceptor beads to within a proximity range of <200 nm, and subsequently lead a chemical luminescent reaction upon exciting donor beads with 680 nm laser excitation light. Inhibition of JNK3 activity by small molecules and subsequent decrease in the antibody binding to biotinylated c-jun could attenuate or abolish this chemical luminescent reaction.
Yang DD, Kuan CY, Whitmarsh AJ, Rincon M, Zheng TS, Davis RJ, Rakic P and Flavell RA (1997) Absence of excitotoxicity-induced apoptosis in the hippocampus of mice lacking the Jnk3 gene. Nature 389:865-870. [PMID: 9349820]
Herdegen T, Claret FX, Kallunki T, Martin-Villalba A, Winter C, Hunter T, and Karin M (1998) Lasting N-terminal phosphorylation of c-Jun and activation of c-Jun N-terminal kinases after neuronal injury. J.Neurosci. 18:5124-5135. [PMID: 9651196]
Xia XG, Harding T, Weller M, Bieneman A, Uney JB and Schulz JB (2001) Gene transfer of the JNK interacting protein-1 protects dopaminergic neurons in the MPTP model of Parkinson's disease. Proc.Natl.Acad.Sci.U.S.A. 98:10433-10438.
NCGC Assay Protocol Summary:
GST-cJun (1-79) (Stratagene, La Jolla CA, #205145) was biotnylated by PerkinElmer (PerkinElmer-BioSignalInc. Montreal, Canada) and was detectable by the streptavidin Donor beads. Anti-(phospho)cJun (Ser73) antibody was from UpState (Charlottesvilles, VA, #06-659). JNK3-containing lysates were generated from HepG2 cells and pre-activated by interleukin1-beta and tumor necrosis factor alpha. All reagents were stored at -20 C before using. Phosphorylated biotinylated-GST-cJun was recognized by Anti-(phospho)cJun (Ser73) antibody and this process brings acceptor and donor beads together. Therefore JNK3 phosphorylation of cJun can be measured by Alpha reading by EnVision (PerkinElmer, Boston, MA).
The composition of kinase buffer was (in mM) 20 tris- HCl (pH 7.6) 10 MgCl2, 1 DTT, and 0.1 Na3VO4 and 0.01% Tween-20. Beads were diluted in detection buffer containing (in mM) 20 tris-HCl (pH 7.7), 20 NaCl and 80 EDTA and 0.3% BSA. The assay was performed at room temperature. All compounds were screened as titrations from 0.6 nM to 46 uM final concentration. The assay was performed in 1536-well format (white solid bottom and untreated) as follows:
Sequence,Parameter,Value,Description
1,Reagent,3 uL,Biotin-GST-cJun, Anti-(phospho)cJun and pre-activated JNK3-containing lysates
2,Compound,23 nL,Final concentration was 0.6nM to 46uM
3,Time,15 minutes,Room Temperature
4,Reagent,1 uL,ATP final concentration 10uM
6,Reagent,0.5 uL,2ng/well bead mixture
[…]
In general terms: Alpha assays give light when donor and acceptor beads are brought close together.
As to `Nc1nc2c(c(=O)[nH]1)N(C=O)[C@H](CNc1ccc(C(=O)N[C@@H](CCC(=O)O)C(=O)O)cc1)CN2`, the “activity change, negative = inhibition” value is -6.34% [at 25.6 µM]. For the compound `O=C(O)C=Cc1ccc(Cn2ccnc2)cc1`, the “activity change, negative = inhibition” value was 13.3%.

Take `COc1ccc([C@@H]2CNC(=O)C2)cc1OC1CCCC1`: the Potency entry is “inactive”. Same read-out and setting: in the case of `O=c1c(O)c(-c2ccc(O)c(O)c2)oc2cc(O)ccc12` it was 12.6 µM (active); in that of `CC(C)[C@H](CO)Nc1nc(Nc2cccc(Cl)c2)c2ncn(C(C)C)c2n1`, “inactive”.

As for `COc1ccc2c(c1OC)C(=O)OC2[C@H]1c2c(cc3c(c2OC)OCO3)CCN1C` (some centres not stated), the Potency result was “inactive”. Take `c1coc(CNc2ncnc3nc[nH]c23)c1`: the Potency result was “inactive”.

`Cc1cc(O)c2c(c1)C(=O)c1cccc(O)c1C2=O`: the “activity change, negative = inhibition” value is -26.5%. `CCN1CCN(C(=O)N[C@H](C(=O)N[C@@H]2C(=O)N3C(C(=O)O)=C(CSc4nnnn4C)CS[C@@H]23)c2ccc(O)cc2)C(=O)C1=O`: the “activity change, negative = inhibition” value was 20.5% [at 25.6 µM]. Turning to `CCOC(=O)C1=C(C)NC(=S)NC1c1cccc(O)c1` (configuration not stated), the “activity change, negative = inhibition” value was -25.9%. Take `CN(N=O)C(=O)N[C@H]1C(O)OC(CO)[C@@H](O)[C@H]1O` (some centres not stated): the “activity change, negative = inhibition” value is 14.9%. With `CN(C)CC[C@H](c1ccc(Cl)cc1)c1ccccn1`, the Potency result is “inactive”.
